According to PubChem BioAssay (NCATS):
Inconclusive results are not listed. Where a call stands in place of a potency, no number is given. Values without a mark were called inactive. Active and inactive are the calls of the source. The call rests on the fitted dose curve; in most records, active means well fitted curve in the direction sought with a large enough effect; inconclusive means small, poorly fitted or top-dose-only effect, or another doubt; inactive means no such curve, though single readings can be large; an effect the other way counts as inactive or inconclusive. Where a SMILES comes first, the peptide text is derived from it. The star is where a group is joined. AMC = Cc1cc(=O)oc2cc(N*)ccc12; βNA = c1ccc2cc(N*)ccc2c1; Cbz = O=C(OCc1ccccc1)*

Columns and labels:
[1] = target: Calcium and integrin-binding protein 1 (Homo sapiens) (UniProt Q99828); experiment: Primary qHTS for Identification of Calcium Integrin Binding Protein 1 (CIB1) Competitor (AID 1508620); settings: CIB1-GST / FITC-alphaIIb peptide fluorescence polarization; series mostly up to 57.7 µM;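 further: GST tagged CIB1 binding a fluorescein labelled alphaIIb integrin peptide tracer; top concentration of the series differs between compounds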
Summary of the method: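 Fluorescence polarization competition: CIB1-GST (1 uM final) preincubated with compound 15 min at room temperature, then FITC-labeled alphaIIb peptide (100 nM final) added for another 15 min. Polarization read at Ex 480/Em 540.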

[2] = Primary qHTS for inhibitors of nuclear receptor binding SET domain protein 2 (NSD2) in an isogenic RCH-ACV NSD2 p.E1099K mutant (9B) (AID 1645876); settings: RCH-ACV NSD2 E1099K (9B) viability, CellTiter-Glo, 72 h; series mostly up to 44.9 µM; further: nearly all actives have a fitted effect of over 70% in size; further: potency means the concentration at half of the fitted maximal effect
[3] = Primary qHTS for inhibitors of nuclear receptor binding SET domain protein 2 (NSD2) in an RCH-ACV wild type WT cells (2C) (AID 1645877); settings: RCH-ACV (leukaemia line) NSD2 WT (2C) viability, CellTiter-Glo, 72 h; series mostly up to 44.9 µM; further: nearly all actives have a fitted effect of over 70% in size; further: potency means the concentration at half of the fitted maximal effect

Chain of Calcium and integrin-binding protein 1 (Homo sapiens) (Q99828 whole entry, looked up): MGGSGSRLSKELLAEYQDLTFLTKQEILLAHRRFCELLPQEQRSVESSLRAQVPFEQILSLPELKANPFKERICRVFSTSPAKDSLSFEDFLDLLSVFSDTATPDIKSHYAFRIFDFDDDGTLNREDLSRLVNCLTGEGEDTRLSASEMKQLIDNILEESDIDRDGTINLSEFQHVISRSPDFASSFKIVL

Row | Compound | Potency [1] | Potency [2] | Potency [3] | activity change, negative = viability loss [2] | activity change, negative = cell killing [3] | outcome [3]
1 | COC(O)(CC(C)C)C1Oc2cc(C)[nH]c(=O)c2O1 (stereo unspecified) | inactive | inactive | inactive |  |  | 
2 | CC(O)/C=C/C1(O)C(C)C(O)C(O[C@@H]2O[C@H](CO)[C@@H](O)[C@H](O)[C@H]2O)CC1(C)C (stereo partly specified) | inactive | inactive | inactive |  |  | 
3 | COC1OC(OC)C(O)(CCC2(C)C(C)CCC3(C)C2CC(O)C(O)C32CO2)C1O (stereo unspecified) | inactive | inactive | inactive |  |  | 
4 | COc1cc2c(cc1O)C(c1ccc(O)cc1)C(C)C(C)C2 (stereo unspecified) | inactive | 25.8 µM (active) | 18.3 µM (active) |  |  | 
5 | C/C(CO)=C1/CCC23COC(C2)C(O)(C(=O)O)CCC13 (stereo unspecified) | inactive | inactive | inactive |  |  | 
6 | CC(=O)O[C@@H]1C(O)C[C@@]2(C)C(CC[C@@H](C)C23Cc2c(O)cc4c(c2O3)CNC4=O)C1(C)C (stereo partly specified) | inactive | inactive | inactive |  |  | 
7 | NC1(c2ccc(NC(=O)c3ccnc(-c4cc(C(=O)O)ccn4)c3)cc2)CC1 | inactive | inactive | inactive |  |  | 
8 | C=C(C)[C@@H]1CC[C@]2(C(=O)O)CC[C@]3(C)C(CCC4[C@]5(C)C(CC[C@]43C)C(C)(C)[C@@H](O)[C@@H]5C(=O)O)C12 (stereo partly specified) | inactive | inactive | inactive |  |  | 
9 | COc1cc([C@H]2OC[C@](O)(Cc3ccc(O[C@@H]4O[C@H](CO)[C@@H](O)[C@H](O)[C@H]4O)c(OC)c3)[C@@H]2CO)ccc1O | inactive | inactive | inactive |  |  | 
10 | CC(=O)OC[C@]12[C@H](OC(C)=O)[C@H](OC(=O)c3ccccc3)[C@@H]3[C@@H](OC(C)=O)[C@]1(OC3(C)C)[C@H](C)C[C@H](OC(=O)c1ccccc1)[C@@H]2OC(=O)c1ccccc1 | inactive | inactive | inactive |  |  | 
11 | COc1cccc(C)c1C(=O)O[C@@H]1C[C@H](O[C@H]2[C@H](O)C[C@H](O[C@@H]3CCC[C@H]4[C@H]3C=C[C@@H]3CCCC/C=C/[C@H]5C=C(C(=O)O)[C@@H](C)C[C@@]56OC(=O)C(=C6O)OC(=O)[C@@]34C)O[C@@H]2C)O[C@H](C)[C@H]1O | inactive |  |  | -5.35% [at 9.23 µM] | -1.86% [at 9.23 µM] | 
12 | CC(C)CC(NC(=O)OCc1ccccc1)C(=O)NC(CC(C)C)C(=O)NC(CCC(=O)O)C(=O)Nc1ccc2ccccc2c1 (stereo not drawn) (Cbz-Leu-Leu-Glu-βNA; configuration not given here) | inactive | inactive | inactive |  |  | 
13 | COc1cc(-c2ccc(O)cc2)c(OC)c(O)c1C1=CC(=O)OC1CC(=O)O (stereo unspecified) | inactive | inactive | inactive |  |  | 
14 | O=c1[nH]ccc2nc(-c3ccc(CN4CCC(c5nc(-c6ccccn6)n[nH]5)CC4)cc3)c(-c3ccccc3)cc12 | inactive | 0.0325 µM (active) | 0.0817 µM (active) |  |  | 
15 | C[C@@]1(O)[C@H](O)[C@@H](CO)O[C@H]1n1cnc2c(=O)[nH]c(N)nc21 | inactive | inactive | inactive |  |  | 
16 | C=CC(C)(CC/C=C(\C)C(=O)OC[C@H]1O[C@@H](OC(C)(C=C)CC/C=C(\C)C(=O)O[C@H]2[C@H](O)[C@@H](O)[C@H](OC(C)(C=C)CC/C=C(\C)C(=O)O)O[C@@H]2CO)[C@H](O)[C@@H](O)[C@@H]1O)O[C@@H]1O[C@H](CO)[C@@H](O)[C@H](O)[C@H]1O (stereo partly specified) | inactive |  |  | -1.17% [at 9.23 µM] |  | inactive [at 9.23 µM]
17 | CC1(C)C(=O)N2c3ccccc3C(O)(CC(C(=O)O)n3cnc4ccccc4c3=O)C2N1O (stereo unspecified) | inactive | inactive | inactive |  |  | 
18 | C=C1[C@@H]2CC[C@@]3(C)[C@H](c4ccoc4)OC(=O)C[C@]13O[C@H]1CC(=O)C(C)(C)[C@H](C(O)C(=O)OC)[C@]12C (stereo partly specified) | inactive | inactive | inactive |  |  | 
19 | CCCC/C=C\CCCCCc1cc(=O)c2ccccc2n1C | inactive | inactive | inactive |  |  | 
20 | CSC(=O)OCC1=C[C@@H]2OC(=O)C3=CO[C@@H](O[C@@H]4O[C@H](CO)[C@@H](O)[C@H](O)[C@H]4O)[C@H]1[C@@H]32 | inactive | inactive | inactive |  |  | 
21 | N#CC1C(=O)N=C(c2cc(Cl)ccc2O)C=C1c1cc(OCc2ccccc2)cc(OCc2ccccc2)c1 (stereo unspecified) | inactive | inactive | inactive |  |  | 
22 | C/C=C(/C)C(=O)OC1C2OC2C2(CO2)C2C3OC(=O)C(C)C3CCC12C (stereo unspecified) | inactive | inactive | inactive |  |  | 
23 | CC(=O)OC1CCC2(C)C(CCC3(C)C2CC=C2C4CC(C)(C)CCC4(C)CCC23C)C1(C)C(=O)O (stereo unspecified) | inactive | inactive | inactive |  |  | 
24 | C[C@H]1[C@H](C)CC[C@]2(C(=O)O)CC[C@]3(C(=O)O)C(=CCC4[C@@]5(C)CC[C@H](O[C@@H]6O[C@@H](C)[C@H](O)[C@@H](O)[C@H]6O)C(C)(C)C5CC[C@]43C)[C@H]12 (stereo partly specified) | inactive | inactive | inactive |  |  | 
25 | O=C1NC(=O)/C(=C/c2cccc(C(F)(F)F)c2)S1 | inactive | inactive | inactive |  |  | 
26 | CC/C=C\CC1C(CC(=O)O)CCC1OC1OC(CO)C(O)C(O)C1O (stereo unspecified) | inactive | inactive | inactive |  |  | 

Row | Compound | Potency [1] | Potency [2] | Potency [3] | activity change, negative = viability loss [2] | activity change, negative = cell killing [3] | outcome [3]
27 | C=C[C@H]1[C@H](O[C@@H]2O[C@H](CO)[C@@H](O)[C@H](O)[C@H]2O)OC=C2C(=O)N3Cc4c([nH]c5ccccc5c4=O)[C@@H]3C[C@H]21 | inactive | inactive | inactive |  |  | 
28 | C=C1C(O)C(OC(=O)c2ccccc2)C2C(C)(C(=O)O)CCCC2(C)C1CC/C(C)=C\CO (stereo unspecified) | inactive | inactive | inactive |  |  | 
29 | CC1(C)C2CCC1(C)C(OC(=O)C(O)(CC(=O)O)CC(=O)O)C2 (stereo unspecified) | inactive | inactive | inactive |  |  | 
30 | C[C@@H]1C(=O)O[C@H]2[C@H]1CC[C@@]1(C)C(=O)C=C[C@@](C)(O)[C@H]21 | inactive | inactive | inactive |  |  | 
31 | CC(=O)OCC1=C[C@@H]2OC(=O)C3=CO[C@@H](O[C@@H]4O[C@H](CO)[C@@H](O)[C@H](O)[C@H]4O)[C@H]1[C@@H]32 | inactive | inactive | inactive |  |  | 
32 | C=CC(C)(O)CC/C=C(\C)COC1O[C@H](CO)[C@@H](O)[C@H](O)[C@H]1O (stereo partly specified) | inactive | inactive | inactive |  |  | 
33 | COC1CC(O[C@H]2CC[C@@]3(C)C(=CC[C@]4(O)C3[C@H](O)[C@@H](O)[C@]3(C)[C@@H]([C@H](C)O)CC[C@@]34O)C2)OC(C)C1OC1CC(OC)C(OC2CC(OC)C(OC3OC(C)C(OC4OC(CO)C(O)C(O)C4O)C(OC)C3O)C(C)O2)C(C)O1 (stereo partly specified) | inactive |  |  | 1.87% [at 9.23 µM] | -2.18% [at 9.23 µM] | 
34 | CC(=O)/C=C/C1(O)C(C)=CC(=O)CC1(C)C (stereo unspecified) | inactive | inactive | inactive |  |  | 
35 | Cc1cc(=O)oc2cc(NC(=O)[C@H](CCC(=O)O)NC(=O)[C@H](CC(C)C)NC(=O)[C@H](CC(C)C)NC(=O)OCc3ccccc3)ccc12 (Cbz-Leu-Leu-Glu-{AMC}) | inactive | inactive | inactive |  |  | 
36 | C[C@H]1CC(=O)C2=C(C1)C(O)C(O)[C@@]1(O)[C@H]2C(=O)c2cccc(O)c2[C@@H]1O (stereo partly specified) | inactive | inactive | inactive |  |  | 
37 | COc1ccc(C2C(C(=O)O)C(C(=O)O)C2c2ccc(OC)cc2O[C@@H]2O[C@H](CO)[C@@H](O)[C@H](O)[C@H]2O)c(O[C@@H]2O[C@H](CO)[C@@H](O)[C@H](O)[C@H]2O)c1 (stereo partly specified) | inactive | inactive | inactive |  |  | 
38 | CSCC1OC(n2cnc3c(N)ncnc32)C(O)C1O (stereo unspecified) | inactive | inactive | inactive |  |  | 
39 | O=C(OC1C=C(CO)C2C(OC3OC(CO)C(O)C(O)C3O)OC=CC12O)c1ccc(O)cc1 (stereo unspecified) | inactive | inactive | inactive |  |  | 
40 | COc1cc(/C=C/C(=O)O[C@H]2[C@H](O)[C@@H](CO)O[C@@]2(CO)O[C@H]2O[C@H](CO)[C@@H](O)[C@H](O)[C@H]2O)cc(OC)c1O | inactive | inactive | inactive |  |  | 
41 | CC1=C2CC(=O)C(C)CC/C=C(\C)CC2OC1=O (stereo unspecified) | inactive | inactive | inactive |  |  | 
42 | CC1(C)CCCC2(C)c3c4c(c(=O)oc(=O)c3=CCC12)=CCC1C(C)(C)CCCC41C (stereo unspecified) | inactive | inactive | inactive |  |  | 
43 | COC(=O)C1=COC(O[C@@H]2O[C@H](CO)[C@@H](O)[C@H](O)[C@H]2O)[C@@H]2[C@@](C)(O)[C@@H](OC(=O)/C=C/c3ccccc3)C[C@]12O (stereo partly specified) | inactive | inactive | inactive |  |  | 
44 | CC(=O)OC[C@]12[C@@H](OC(=O)c3ccoc3)C[C@@H]3[C@@H](OC(C)=O)[C@]1(OC3(C)C)[C@@](C)(O)C[C@H](OC(=O)c1ccoc1)[C@@H]2OC(=O)c1ccoc1 | inactive | inactive | inactive |  |  | 
45 | CC(CC12CCCN1C(=O)C1CCCN1C2=O)OC(N)=O (stereo unspecified) | inactive | inactive | inactive |  |  | 
46 | Fc1cccc(CN(C2=NCCN2)c2c(Cl)cccc2Cl)c1 | inactive | inactive | inactive |  |  | 
47 | C=C[C@H]1[C@H](O[C@@H]2O[C@H](CO)[C@@H](O)[C@H](OC(=O)/C=C/c3ccc(O)c(OC)c3)[C@H]2O)OC=C2C(=O)OCC[C@]21O | inactive | inactive | inactive |  |  | 
48 | C=C1CC23CC1CCC2C12OC(=O)C(C)(C(O)C(O)C1O)C2C3C(=O)O (stereo unspecified) | inactive | inactive | inactive |  |  | 
49 | CCC(C)/C=C(C)/C=C/C1=CC2=C(Cl)C(=O)C(C)(OC(C)=O)C(=O)C2=CN1C(CC(=O)O)C(=O)O (stereo unspecified) | inactive | inactive | inactive |  |  | 
50 | COc1cc(C(O)C2COC(c3ccc(OC4OC(CO)C(O)C(O)C4O)c(OC)c3)C2CO)ccc1O (stereo unspecified) | inactive | inactive | inactive |  |  | 
51 | C[C@@H]1O[C@@H](O[C@H]2[C@@H]3C=CO[C@@H](O[C@@H]4O[C@H](CO)[C@@H](O)[C@H](O)[C@H]4O)[C@@H]3[C@@]3(CO)O[C@@H]23)[C@H](O)[C@H](OC(=O)/C=C/c2ccc(O)cc2)[C@H]1OC(=O)/C=C/c1ccc(O)cc1 | inactive | inactive | inactive |  |  | 
52 | CC(C)c1ccc2c(c1)C(O)CC1C(C)(C(=O)O)CCCC21C (stereo unspecified) | inactive | inactive | inactive |  |  | 
